HP1b chromo inh: blocks HP1-beta chromodomain binding to methylated histone tails; AlphaScreen HP1-beta / biotin-H3K9me3 peptide binding; Potency, µM (series often up to 114 µM), for the others: at the top dose activity change, negative = inhibition, most hits filed as inhibitors; 390,000 compounds, 0.56% hits; AID 540317; note: nearly all actives have a fitted effect of over 70% in size
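HP1-beta protein (50 nM final) preincubated 30 min at room temperature with biotinylated H3(1-18)K9me3 peptide (50 nM) in PBS pH 7.4, 0.01% Tween-20, then compound added for 30 min. AlphaScreen streptavidin donor/nickel chelate acceptor beads (10 ug/mL final), 30 min dark, luminescence read.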
L3MBTL1 inh: blocks human L3MBTL1; Potency, µM (highest dose often 57.1 µM), for inactives: at the highest dose activity, negative = inhibition, most hits filed as inhibitors; 230,000 compounds, 0.66% hits; Q9Y468; AlphaScreen L3MBTL1–H3K9me1 peptide binding; AID 485360; note: % is set by controls: 0 for no effect and ±100 for the full control effect; nearly all actives have a fitted effect of over 60% in size
Target sequence (Q9Y468 whole entry, looked up): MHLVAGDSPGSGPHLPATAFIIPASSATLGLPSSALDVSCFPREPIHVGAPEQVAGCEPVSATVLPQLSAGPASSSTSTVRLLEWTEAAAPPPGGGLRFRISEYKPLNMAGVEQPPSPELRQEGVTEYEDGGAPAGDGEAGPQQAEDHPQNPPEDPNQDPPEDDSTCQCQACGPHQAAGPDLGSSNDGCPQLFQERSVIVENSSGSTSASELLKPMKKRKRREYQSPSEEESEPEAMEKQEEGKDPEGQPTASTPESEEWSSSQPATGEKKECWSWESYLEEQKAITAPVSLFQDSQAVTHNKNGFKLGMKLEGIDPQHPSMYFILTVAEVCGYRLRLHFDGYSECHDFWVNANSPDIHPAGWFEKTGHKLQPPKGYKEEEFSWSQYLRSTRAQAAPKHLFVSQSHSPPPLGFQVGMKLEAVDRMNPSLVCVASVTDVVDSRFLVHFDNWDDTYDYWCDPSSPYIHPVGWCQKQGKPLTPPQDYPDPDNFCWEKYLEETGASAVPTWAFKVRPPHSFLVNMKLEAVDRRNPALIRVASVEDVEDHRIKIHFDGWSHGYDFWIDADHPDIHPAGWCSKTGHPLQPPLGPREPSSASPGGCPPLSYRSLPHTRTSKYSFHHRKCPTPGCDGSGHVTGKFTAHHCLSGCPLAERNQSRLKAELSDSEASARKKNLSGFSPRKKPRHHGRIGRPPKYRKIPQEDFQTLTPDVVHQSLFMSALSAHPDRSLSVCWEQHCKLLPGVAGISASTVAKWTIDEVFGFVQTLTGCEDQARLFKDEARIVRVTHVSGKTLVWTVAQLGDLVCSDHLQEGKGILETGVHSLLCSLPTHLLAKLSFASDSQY
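AlphaScreen assay: L3MBTL1 (50 nM final) was preincubated 30 min at room temperature with biotinylated H3(1-15)K9me1 peptide (75 nM final), then 30 min with library compounds; streptavidin donor and nickel chelate acceptor beads (10 ug/mL final) added, 30 min dark.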
G9a block: G9a (human) methyltransferase inhibition; Q96KQ7; G9a H3K9 monomethylation, AlphaScreen, 2 h; Potency, µM (highest dose often 102 µM), for the others: at the top dose activity, negative = inhibition, hits mostly inhibitors; 350,000 compounds, 8.8% hits; AID 504332; note: % is set by controls: 0 for no effect and ±100 for the full control effect; nearly all actives have a fitted effect of over 75% in size
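Compounds were preincubated with 20 nM G9a for 15 min, after which biotinylated H3K9 peptide (500 nM) and SAM (20 uM) started a 2 h room-temperature reaction. Monomethylated product was quantified by antibody-based AlphaScreen chemiluminescence.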
JMJD2A Tudor inh: blocks the human JMJD2A Tudor domain; AID 504339; AlphaScreen JMJD2A-Tudor / H3K4me3 peptide binding; Potency, µM (series often up to 114 µM), inactives show at the top dose activity change, negative = inhibition, usual class: inhibitors; 390,000 compounds, 4.4% hits; O75164; note: % is set by controls: 0 for no effect and ±100 for the full control effect; nearly all actives have a fitted effect of over 50% in size
BAZ2B block: blocks human BAZ2B; 360,000 compounds, 4.4% hits; AlphaScreen BAZ2B-H3K14Ac peptide displacement; AID 504333; Potency, µM (doses to about 114 µM), for inactives: at the top dose activity change, negative = inhibition, hits mostly inhibitors; Q9UIF8; note: % is set by controls: 0 for no effect and ±100 for the full control effect; nearly all actives have a fitted effect of over 60% in size
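BAZ2B (50 nM) with biotin-H3(5-23)K14Ac peptide (50 nM) in PBS pH 7.4, 0.01% Tween-20, preformed 30 min, then compound 30 min at room temperature; top concentration 110uM. AlphaScreen streptavidin donor/nickel chelate acceptor beads (10 ug/mL final), 20 min dark, signal read.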
Starred values were filed as active, the others as inactive; u = inconclusive; x = not tested or not shown; ! = not confirmed by another sample; [ ] = dose if it differs, or a comment. An excerpt weighted towards active compounds, which were near 11% of everything screened. Calls come from the whole dose curve; as a rule, active = well fitted inhibition curve with a large enough effect; inconclusive = small, poorly fitted or top-dose-only effect; inactive = no such curve, though single readings can be large or run the other way. Potency is the fitted concentration of half-maximal effect.

SMILES | HP1b chromo inh | L3MBTL1 inh | G9a block | JMJD2A Tudor inh | BAZ2B block
CCN(CC)S(=O)(=O)c1ccc2c(c1)N(CC(=O)Nc1cccc(C#N)c1)C(=O)CO2 | 24.7% | x | -10.2%[59 µM] | -10.1% | -18.9%
C=CC1=C(C(=O)O)N2C(=O)[C@@H](NC(=O)/C(=N\O)c3csc(N)n3)[C@H]2SC1 (stereo in doubt) | 4.9% | x | x | 20µM* | x
CC(C)(C)C1CCc2[nH]c3ccccc3c(=O)c2C1 (centres undefined) | 25.7% | -3.4% | -2.8% | -0.7% | -4.1%
Cc1ccc(S(=O)(=O)N2CCCOC2CNC(=O)C(=O)NCc2cccnc2)cc1 (centres undefined) | 26.0% | 1.0% | 27.1%[59 µM] | -7.1% | 3.5%
Cc1ccc(NC(=O)COc2cccc3c2OC(C)(C)C3)c(O)c1 | 17.7% | 3.0% | 24.1%[59 µM] | -2.1% | 10.7%
Fc1cc2[nH]c(=S)[nH]c2c(Br)c1N1CCSCC1 | u | x | 10µM* | -24.6% | -25.5%
N#CC(=C(\N)Sc1ccccc1N)/C(C#N)=C(/N)Sc1ccccc1N | x | x | 31.6µM* | x | x
Nc1ncnc(Oc2cccc3cccnc23)c1[N+](=O)[O-] | 31.4% | 2.1%[11.4 µM] | u | -0.7% | 44.7µM*
CC1CCCCN1S(=O)(=O)c1ccc(C(=O)N2CCOCC2)cc1 (centres undefined) | 10.2% | x | 56.2µM* | -5.5% | 18.5%
Cc1ccc(O)c(N=Nc2ccccc2)n1 | -25.5% | x | 11.2µM*! | u | x
O=c1c(-c2cc(F)cc(F)c2)nc2cnc(N3CCOCC3)nc2n1C[C@H]1CCCO1 | x | x | -3.8%[0.501 µM] | x | x
CN(C)CCCNc1ncnc2sc(-c3ccccc3)cc12 | u | x | u | 5.62µM* | 56.2µM*
Nc1c(C(=O)Nc2ccccc2)sc2nc(-c3cccnc3)ccc12 | x | x | u | x | -26.1%
COc1ccc(N2CCN(C(=O)Cn3cnc4nc5c(cc4c3=O)CCCC5)CC2)cc1 | 19.6%[57 µM] | x | -36.5%[59 µM] | 1.3% | -19.3%
Cc1ccc(OCCCC(=O)Nc2sc3c(c2C(N)=O)CCCC3)cc1 | -4.3% | x | u | -23.9% | -3.7%
COc1cc(/C=N/NC(=O)C2(O)c3ccccc3-c3ccccc32)ccc1O | 21.5% | -16.8% | u | -17.9% | -23.7%
CC1=C(/C=N/Nc2ccc([N+](=O)[O-])cc2[N+](=O)[O-])C(C)(C)CCC1 | 8.91µM* | u | 20µM* | 2.82µM* | 3.55µM*
CCOC(=O)CNC(=O)CSc1nc(N)cc(N)n1 | 20.5% | 36.7%[11.4 µM] | -2.5%[59 µM] | -10.1% | -1.4%
Cc1csc(=O)n1CCC(=O)OCC(=O)NNC(=O)c1ccccc1 | 15.6% | -5.9% | 56.2µM* | 3.4% | -4.1%
O=C(O)c1cccc(NC(=S)NC(=O)c2ccc(-c3ccc(Cl)cc3)o2)c1 | -25.3% | x | 44.7µM* | u | u
COc1ccc(NC(=O)Cn2nnc3sc4c(c3c2=O)CCCC4)cc1 | 7.7% | x | -38.4%[59 µM] | -19.9% | -12.0%
COc1ccc(-n2c(COc3ccc(C)cc3)n[nH]c2=S)cc1 | 16.2% | 3.9% | x | -36.9% | 2.2%
Cc1cc(O)c2c(c1O)C(=O)[C@]13C(=C2O)C(=O)[C@@H]2[C@@H](O)[C@H]1[C@@H]1[C@H](O)[C@H]3C(=O)C3=C(O)c4c(O)cc(C)c(O)c4C(=O)[C@]312 | u | 4.47µM* | x | 7.94µM* | x
Cc1ccc(C)c(S(=O)(=O)N2CCCOC2CNC(=O)C(=O)NCCCn2ccnc2)c1 (centres undefined) | u | -22.8% | 2.4%[59 µM] | -33.1% | 44.7µM*
COc1ccc(Nc2c3c(nc4nncn24)CCC3)cc1Cl | 74.3% | x | -34.7%[59 µM] | -1.3% | 6.9%
SMILES | HP1b chromo inh | L3MBTL1 inh | G9a block | JMJD2A Tudor inh | BAZ2B block
Cc1c(CCC(=O)NCc2ccc(F)cc2)c(=O)oc2cc(O)ccc12 | 74.0% | x | 19.5%[59 µM] | -3.1% | 25.9%
CN1CC(c2ccccn2)C2(SC(=S)N(Cc3ccccc3)C2=O)C12C(=O)Nc1ccccc12 (centres undefined) | u | u | x | 22.4µM* | 14.1µM*
C/C(CCc1oc2ccc(Cl)cc2c1-c1ccc(C)o1)=N\O | u | 51.7% | u | 89.1µM* | u
COc1ccc(NC(=O)C(Cc2ccccc2)NS(=O)(=O)c2ccc3c(c2)CCN3C(C)=O)cc1 (centres undefined) | 29.4% | x | u | -7.7% | x
Cc1ccccc1NC(=O)CSc1cn(CC(=O)N2CCCCCC2)c2ccccc12 | 31.4% | x | -12.5%[59 µM] | 0.7% | -22.8%
O=C(NN=Cc1ccccc1O)C(O)(c1ccccc1)c1ccccc1 | 46.0% | x | x | -1.4% | x

Bioassay records: PubChem BioAssay, National Center for Advancing Translational Sciences (NCATS)
